Here are results for seven compounds from ChEMBL document CHEMBL1961873, “Compounds: GSK PKIS; Assays: Nanosyn kinase panel” (2012).

Test [1] addresses T1, Tyrosine-protein kinase ITK/TSK (Homo sapiens) (UniProt Q08881).
T1 sequence (whole entry): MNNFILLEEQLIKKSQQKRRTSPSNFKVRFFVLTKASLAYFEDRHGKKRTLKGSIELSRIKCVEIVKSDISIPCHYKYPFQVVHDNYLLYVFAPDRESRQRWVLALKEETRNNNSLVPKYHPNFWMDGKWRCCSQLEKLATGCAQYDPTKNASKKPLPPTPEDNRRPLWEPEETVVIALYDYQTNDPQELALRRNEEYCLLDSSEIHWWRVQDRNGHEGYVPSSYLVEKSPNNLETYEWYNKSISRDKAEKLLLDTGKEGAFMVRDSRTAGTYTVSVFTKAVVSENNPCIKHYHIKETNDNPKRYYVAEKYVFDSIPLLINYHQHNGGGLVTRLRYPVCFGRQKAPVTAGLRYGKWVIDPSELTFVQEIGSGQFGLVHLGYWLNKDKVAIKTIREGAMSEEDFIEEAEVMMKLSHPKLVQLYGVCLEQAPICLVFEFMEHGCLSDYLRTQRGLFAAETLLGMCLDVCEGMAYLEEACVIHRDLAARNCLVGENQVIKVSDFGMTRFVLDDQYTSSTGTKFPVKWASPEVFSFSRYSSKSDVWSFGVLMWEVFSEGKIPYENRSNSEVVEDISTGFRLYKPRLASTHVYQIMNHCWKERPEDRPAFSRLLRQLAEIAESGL
The settings on record: at 1 µM.

For test [2], the target named is Tyrosine-protein kinase JAK1 (Homo sapiens) (UniProt P23458). The settings on record: at 0.1 µM.
Test [3] shares this target. The settings on record: at 1 µM.
Test [4] has as its target Tyrosine-protein kinase JAK2 (Homo sapiens) (UniProt O60674). The note with it: at 0.1 µM.
The target is the same in test [5]. The settings on record: at 1 µM.
Test [6] deals with T2, Tyrosine-protein kinase JAK3 (Homo sapiens) (UniProt P52333).
T2 sequence (whole entry): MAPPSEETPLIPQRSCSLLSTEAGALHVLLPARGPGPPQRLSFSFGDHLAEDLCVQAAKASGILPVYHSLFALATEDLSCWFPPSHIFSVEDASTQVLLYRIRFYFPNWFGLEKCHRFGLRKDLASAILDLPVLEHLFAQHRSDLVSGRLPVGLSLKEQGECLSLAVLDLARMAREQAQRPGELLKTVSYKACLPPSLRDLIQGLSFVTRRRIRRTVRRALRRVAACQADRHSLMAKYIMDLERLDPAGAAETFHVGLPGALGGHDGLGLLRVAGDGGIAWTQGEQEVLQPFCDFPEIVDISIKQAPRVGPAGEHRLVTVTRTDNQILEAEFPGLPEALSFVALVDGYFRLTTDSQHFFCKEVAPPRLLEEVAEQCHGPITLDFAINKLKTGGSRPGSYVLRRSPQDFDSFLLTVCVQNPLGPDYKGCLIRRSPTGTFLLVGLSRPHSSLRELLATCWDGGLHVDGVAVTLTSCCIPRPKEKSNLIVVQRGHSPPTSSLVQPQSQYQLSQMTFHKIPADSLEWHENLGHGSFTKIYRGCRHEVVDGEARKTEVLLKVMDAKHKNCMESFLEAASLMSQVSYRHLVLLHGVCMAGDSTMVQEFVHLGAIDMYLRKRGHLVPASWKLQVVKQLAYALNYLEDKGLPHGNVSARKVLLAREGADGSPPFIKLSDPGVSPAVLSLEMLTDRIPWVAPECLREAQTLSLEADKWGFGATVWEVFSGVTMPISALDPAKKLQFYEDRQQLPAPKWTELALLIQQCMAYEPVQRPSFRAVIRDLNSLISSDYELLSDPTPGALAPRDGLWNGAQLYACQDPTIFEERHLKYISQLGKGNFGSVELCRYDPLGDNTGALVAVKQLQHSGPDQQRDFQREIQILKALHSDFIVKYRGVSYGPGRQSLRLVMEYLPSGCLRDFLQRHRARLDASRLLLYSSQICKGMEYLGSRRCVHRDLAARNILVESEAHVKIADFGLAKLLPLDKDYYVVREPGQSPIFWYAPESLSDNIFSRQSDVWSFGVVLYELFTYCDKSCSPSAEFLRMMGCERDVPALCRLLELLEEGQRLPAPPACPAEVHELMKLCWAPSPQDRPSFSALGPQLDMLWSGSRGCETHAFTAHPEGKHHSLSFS
The note with it: at 0.1 µM.

In test [7] the target is T2, Tyrosine-protein kinase JAK3 (Homo sapiens). The note with it: at 1 µM.
In test [8] the target is Vascular endothelial growth factor receptor 2 (Homo sapiens) (UniProt P35968). The note with it: at 0.1 µM.
The target is the same in test [9]. The settings on record: at 1 µM.
The target in test [10] is Mast/stem cell growth factor receptor Kit (Homo sapiens) (UniProt P10721). The note with it: at 0.1 µM.
Test [11] has the same target. The note with it: at 1 µM.
Test [12] relates to Mast/stem cell growth factor receptor Kit (Homo sapiens), P10721 [D816V]. The settings on record: at 0.1 µM.
For test [13] the test system is unchanged. The settings on record: at 1 µM.
Test [14] concerns Mast/stem cell growth factor receptor Kit (Homo sapiens), P10721 [T670I]. The settings on record: at 0.1 µM.
Test [15] shares this test system. The note with it: at 1 µM.
The test system of test [16] is Mast/stem cell growth factor receptor Kit (Homo sapiens), P10721 [V560G]. The note with it: at 0.1 µM.
For test [17] the test system is unchanged. The note with it: at 1 µM.
For test [18], the target named is Tyrosine-protein kinase Lck (Homo sapiens) (UniProt P06239). The note with it: at 0.1 µM.
Test [19] has the same target. The note with it: at 1 µM.
Test [20] concerns the target Leukocyte tyrosine kinase receptor (Homo sapiens) (UniProt P29376). The note with it: at 0.1 µM.

What is called inhibition is the change of the read-out against control, counted positive when it falls.

Sequence of Leukocyte tyrosine kinase receptor (Homo sapiens) (P29376 whole entry): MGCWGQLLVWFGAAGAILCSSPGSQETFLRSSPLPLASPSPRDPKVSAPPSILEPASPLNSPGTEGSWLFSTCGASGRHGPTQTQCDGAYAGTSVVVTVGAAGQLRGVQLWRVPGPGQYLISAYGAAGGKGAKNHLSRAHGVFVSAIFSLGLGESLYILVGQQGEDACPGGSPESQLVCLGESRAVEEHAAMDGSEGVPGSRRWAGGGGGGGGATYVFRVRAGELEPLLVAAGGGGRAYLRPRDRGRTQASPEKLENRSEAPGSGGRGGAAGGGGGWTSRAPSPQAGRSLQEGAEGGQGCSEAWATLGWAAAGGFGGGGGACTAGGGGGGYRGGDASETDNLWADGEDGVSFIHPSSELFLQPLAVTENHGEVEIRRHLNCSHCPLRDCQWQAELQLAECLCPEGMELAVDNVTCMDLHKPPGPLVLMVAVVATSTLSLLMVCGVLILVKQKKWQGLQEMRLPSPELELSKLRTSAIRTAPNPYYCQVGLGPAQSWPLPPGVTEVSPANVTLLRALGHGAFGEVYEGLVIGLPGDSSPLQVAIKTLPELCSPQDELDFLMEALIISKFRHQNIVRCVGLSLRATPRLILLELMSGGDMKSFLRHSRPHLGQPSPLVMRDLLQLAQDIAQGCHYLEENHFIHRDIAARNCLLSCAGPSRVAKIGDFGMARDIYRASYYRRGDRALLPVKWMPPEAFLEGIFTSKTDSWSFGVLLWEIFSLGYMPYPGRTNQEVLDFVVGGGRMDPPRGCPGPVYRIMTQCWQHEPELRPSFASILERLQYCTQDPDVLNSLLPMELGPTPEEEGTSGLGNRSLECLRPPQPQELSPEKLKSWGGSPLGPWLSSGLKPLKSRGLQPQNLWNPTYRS
Sequence of Tyrosine-protein kinase JAK1 (Homo sapiens) (P23458 whole entry): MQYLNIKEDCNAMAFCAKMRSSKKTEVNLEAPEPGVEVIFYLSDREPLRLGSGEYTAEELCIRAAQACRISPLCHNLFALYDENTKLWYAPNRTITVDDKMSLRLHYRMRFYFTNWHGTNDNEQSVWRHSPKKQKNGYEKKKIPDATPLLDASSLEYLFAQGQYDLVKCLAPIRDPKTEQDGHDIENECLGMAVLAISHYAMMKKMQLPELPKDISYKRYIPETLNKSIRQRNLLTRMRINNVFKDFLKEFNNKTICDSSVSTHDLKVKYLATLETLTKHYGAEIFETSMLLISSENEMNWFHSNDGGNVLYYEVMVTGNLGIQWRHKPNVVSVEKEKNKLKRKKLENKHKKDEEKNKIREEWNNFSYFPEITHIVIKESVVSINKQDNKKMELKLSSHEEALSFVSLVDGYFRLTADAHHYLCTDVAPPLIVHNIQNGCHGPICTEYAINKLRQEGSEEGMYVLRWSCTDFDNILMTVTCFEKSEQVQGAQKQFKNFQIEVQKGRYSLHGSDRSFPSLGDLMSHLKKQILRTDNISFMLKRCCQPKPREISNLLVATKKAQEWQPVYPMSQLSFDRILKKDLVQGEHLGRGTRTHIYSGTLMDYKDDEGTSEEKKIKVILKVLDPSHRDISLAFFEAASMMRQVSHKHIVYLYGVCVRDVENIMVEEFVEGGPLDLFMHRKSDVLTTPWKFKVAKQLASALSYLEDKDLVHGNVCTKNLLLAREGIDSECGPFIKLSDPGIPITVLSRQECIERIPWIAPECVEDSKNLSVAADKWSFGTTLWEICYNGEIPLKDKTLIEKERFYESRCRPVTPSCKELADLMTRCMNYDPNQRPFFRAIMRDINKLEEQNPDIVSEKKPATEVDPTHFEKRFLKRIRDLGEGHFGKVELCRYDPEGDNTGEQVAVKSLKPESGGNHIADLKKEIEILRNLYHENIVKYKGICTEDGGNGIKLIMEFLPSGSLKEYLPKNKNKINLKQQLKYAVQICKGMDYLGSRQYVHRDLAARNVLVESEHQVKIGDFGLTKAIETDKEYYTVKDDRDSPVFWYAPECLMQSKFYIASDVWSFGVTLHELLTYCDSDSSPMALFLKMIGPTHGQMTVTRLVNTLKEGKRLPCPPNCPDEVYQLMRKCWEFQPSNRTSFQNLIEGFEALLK
Sequence of Mast/stem cell growth factor receptor Kit (Homo sapiens), P10721 [T670I] (P10721 whole entry T670I): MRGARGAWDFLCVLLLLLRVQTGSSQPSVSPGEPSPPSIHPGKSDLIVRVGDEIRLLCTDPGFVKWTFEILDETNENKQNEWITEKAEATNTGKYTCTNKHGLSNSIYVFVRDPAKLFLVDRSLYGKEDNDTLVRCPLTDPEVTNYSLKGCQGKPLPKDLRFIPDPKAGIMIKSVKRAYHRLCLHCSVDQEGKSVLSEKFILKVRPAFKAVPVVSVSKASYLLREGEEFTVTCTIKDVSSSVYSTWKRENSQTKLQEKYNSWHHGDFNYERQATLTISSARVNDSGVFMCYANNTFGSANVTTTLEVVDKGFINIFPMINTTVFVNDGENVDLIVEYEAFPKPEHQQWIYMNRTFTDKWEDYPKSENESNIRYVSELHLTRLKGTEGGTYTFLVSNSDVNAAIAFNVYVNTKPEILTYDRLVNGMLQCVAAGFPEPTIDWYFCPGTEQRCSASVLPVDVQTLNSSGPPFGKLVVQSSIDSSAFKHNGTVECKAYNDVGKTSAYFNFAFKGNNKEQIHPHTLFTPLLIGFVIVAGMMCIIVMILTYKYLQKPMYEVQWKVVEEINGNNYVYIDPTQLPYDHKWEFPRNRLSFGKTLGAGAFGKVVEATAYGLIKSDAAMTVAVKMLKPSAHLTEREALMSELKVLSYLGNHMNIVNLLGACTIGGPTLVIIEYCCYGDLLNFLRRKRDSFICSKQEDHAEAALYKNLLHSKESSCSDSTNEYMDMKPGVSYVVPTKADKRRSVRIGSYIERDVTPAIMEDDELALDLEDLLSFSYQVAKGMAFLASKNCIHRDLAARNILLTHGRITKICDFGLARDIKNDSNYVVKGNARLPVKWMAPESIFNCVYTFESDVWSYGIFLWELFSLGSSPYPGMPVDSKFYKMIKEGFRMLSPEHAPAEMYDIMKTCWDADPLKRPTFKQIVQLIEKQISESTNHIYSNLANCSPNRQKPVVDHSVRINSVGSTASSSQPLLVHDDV
Sequence of Tyrosine-protein kinase Lck (Homo sapiens) (P06239 2-509 limits assumed): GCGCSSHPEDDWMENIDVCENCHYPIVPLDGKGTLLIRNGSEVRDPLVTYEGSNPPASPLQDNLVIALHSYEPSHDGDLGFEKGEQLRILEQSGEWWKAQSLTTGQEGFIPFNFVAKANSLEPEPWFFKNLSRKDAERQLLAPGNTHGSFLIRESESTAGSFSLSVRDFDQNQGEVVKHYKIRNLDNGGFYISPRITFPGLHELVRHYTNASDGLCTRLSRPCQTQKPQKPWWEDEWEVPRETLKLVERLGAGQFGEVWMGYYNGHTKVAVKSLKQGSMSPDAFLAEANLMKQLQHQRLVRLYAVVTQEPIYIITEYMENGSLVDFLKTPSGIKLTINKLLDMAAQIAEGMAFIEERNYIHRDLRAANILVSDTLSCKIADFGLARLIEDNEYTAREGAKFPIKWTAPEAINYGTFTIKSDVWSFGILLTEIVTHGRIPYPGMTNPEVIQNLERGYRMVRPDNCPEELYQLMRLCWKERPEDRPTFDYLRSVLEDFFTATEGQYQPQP
Sequence of Mast/stem cell growth factor receptor Kit (Homo sapiens), P10721 [D816V] (P10721 whole entry D816V): as the sequence (P10721 whole entry T670I) above, with I670T, D816V counted along it
Sequence of Mast/stem cell growth factor receptor Kit (Homo sapiens) (P10721 whole entry): as the sequence (P10721 whole entry T670I) above, with I670T counted along it
Sequence of Tyrosine-protein kinase JAK2 (Homo sapiens) (O60674 whole entry): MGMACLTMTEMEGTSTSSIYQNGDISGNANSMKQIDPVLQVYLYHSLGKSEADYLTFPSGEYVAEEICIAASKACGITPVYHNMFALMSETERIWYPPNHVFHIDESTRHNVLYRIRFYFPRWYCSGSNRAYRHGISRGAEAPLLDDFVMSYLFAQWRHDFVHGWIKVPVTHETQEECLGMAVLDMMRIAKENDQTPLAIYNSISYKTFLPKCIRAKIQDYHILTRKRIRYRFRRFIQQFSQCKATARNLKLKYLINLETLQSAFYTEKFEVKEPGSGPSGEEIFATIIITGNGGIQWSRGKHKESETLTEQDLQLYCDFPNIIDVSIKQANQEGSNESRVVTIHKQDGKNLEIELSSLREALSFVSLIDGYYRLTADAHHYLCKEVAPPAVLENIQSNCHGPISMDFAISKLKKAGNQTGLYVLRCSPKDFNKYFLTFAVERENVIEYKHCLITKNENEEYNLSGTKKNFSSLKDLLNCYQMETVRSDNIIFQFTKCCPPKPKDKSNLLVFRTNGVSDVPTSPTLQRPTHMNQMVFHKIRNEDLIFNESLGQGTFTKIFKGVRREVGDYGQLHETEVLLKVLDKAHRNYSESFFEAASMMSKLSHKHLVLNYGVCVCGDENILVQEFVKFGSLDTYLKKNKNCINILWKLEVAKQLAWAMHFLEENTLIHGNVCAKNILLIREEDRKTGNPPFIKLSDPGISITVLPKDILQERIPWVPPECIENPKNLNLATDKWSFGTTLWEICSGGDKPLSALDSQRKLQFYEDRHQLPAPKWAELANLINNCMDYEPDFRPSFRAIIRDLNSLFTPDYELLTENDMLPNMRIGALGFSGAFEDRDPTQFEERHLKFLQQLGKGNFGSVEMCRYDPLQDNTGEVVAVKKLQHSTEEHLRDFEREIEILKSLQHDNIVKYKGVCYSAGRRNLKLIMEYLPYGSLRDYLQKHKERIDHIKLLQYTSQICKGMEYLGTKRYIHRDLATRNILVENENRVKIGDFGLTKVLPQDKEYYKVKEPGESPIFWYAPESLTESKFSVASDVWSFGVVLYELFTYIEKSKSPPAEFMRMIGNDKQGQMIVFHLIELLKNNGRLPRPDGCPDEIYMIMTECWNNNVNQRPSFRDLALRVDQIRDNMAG
Sequence of Mast/stem cell growth factor receptor Kit (Homo sapiens), P10721 [V560G] (P10721 whole entry V560G): as the sequence (P10721 whole entry T670I) above, with V560G, I670T counted along it

As for `CCn1c(-c2nonc2N)nc2c(C#CC(C)(C)O)ncc(OC[C@@H]3CCCN3)c21`, the inhibition in test [1] is 0.41%; in test [2], 0.75%; in [3], 2.18%; in test [4], -1.4%; in [5] it was -2.12%; in test [6] it was -2.14%. For the same compound, the inhibition is 0.33% in test [7]; 31.2% in test [8]; 81.3% in test [9]; -1.26% in [10]; -2.57% in test [11]; -1.62% in test [12]. Besides, the inhibition was 4.32% in test [13]; -1.38% in test [14]; 1.32% in test [15]; 0.39% in test [16]; -1.89% in [17]; 1.21% in test [18]. Also, the figures for the inhibition in test [19] and in test [20] were 3.66% and 0.71%, respectively.

Regarding `Fc1ccc(-c2ncn(C3CCNCC3)c2-c2ccnc(Oc3ccccc3)n2)cc1`, the inhibition in [1] is -3.42%; in [2], 1.24%; in test [3] it was -0.07%; in test [4] it was -0.28%; in [5], -0.02%; in test [6], -6.39%. The inhibition was -5.72% in [7]; 4.3% in test [8]; 6.72% in test [9]; 0.89% in test [10]; 1.46% in test [11]; 0.53% in test [12]. Moreover, the inhibition in [13] is 4.38%; in [14], 0.68%; in test [15], 2.08%; in test [16] it was 3.13%; in [17], 1.77%; in [18], -2.11%. Besides, the inhibition in test [19] was -2.53%; in test [20], 0.54%.

`COc1cc2c(cc1Nc1nc(Nc3ccsc3C(N)=O)c3cc[nH]c3n1)N(C(=O)CN(C)C)CCC2`: the inhibition in test [1] was 0.88%; in test [2], 3.36%; in [3] it was 1.85%; in test [4], 3.45%; in test [5], -0.28%; in test [6] it was -2.19%. Moreover, the inhibition in test [7] was -1.7%; in test [8], 1.27%; in test [9] it was 5.32%; in [12], 0.61%; in [13], 2.53%; in [14] it was -0.99%. The inhibition in test [15] turned out to be 3.92%; in test [16], 1.1%; in [17] it was 8.54%; in test [18] it was 2.58%; in [19] it was 6.92%; in test [20], 93.8%.

On to `COc1cccc(COc2cc(-n3cnc4ccccc43)sc2C(N)=O)c1`, for which the inhibition in [1] is 0.54%; in test [2], -1.14%; in [3], 0.01%; in test [4] it was -1.09%; in [5] it was -2.1%; in test [6] it was -1.45%. Further, the inhibition in test [7] is -1.13%; in test [8] it was -3.84%; in test [9] it was 3.07%; in [10] it was 0.16%; in test [11], -3.97%; in test [12] it was -0.07%. For the same compound, the inhibition in [13] was -0.97%; in test [14], -0.12%; in test [15], -0.76%; in test [16] it was -2.2%; in [17], -2.16%; in test [18], 0.12%. In addition, the inhibition was -0.7% in test [19] and 0.36% in test [20].

Consider `Nc1nonc1-c1nc2cnccc2n1C1CCCCC1`, for which the inhibition in test [1] was 0.48%; in test [2], -2.62%; in test [3], 2.81%; in test [4], -0.95%; in test [5], -0.41%; in test [6] it was -0.04%. Also, the inhibition in [7] is 3.98%; in test [8], 6.99%; in test [9], 46.3%; in test [10], -1.47%; in [11], 20.6%; in [12] it was -4.78%. The inhibition was -1.9% in test [13]; -2.27% in test [14]; 13.3% in [15]; 1.39% in test [16]; 3.23% in test [17]; -0.24% in [18]. The inhibition in test [19] is 0.51%; in test [20], -0.53%.

For the compound `NS(=O)(=O)c1ccc(N/C=C2\C(=O)Nc3ccc4ncsc4c32)cc1`, the inhibition in test [1] was determined as 8.24%; in test [2] it was 5.09%; in [3], 26.8%; in test [4] it was 1.74%; in [5] it was 11.1%; in test [6] it was 6.45%. The inhibition in test [7] came to 54.4%; in [8], 43.8%; in test [9] it was 75.3%; in test [10] it was 50%; in test [11], 90%; in test [12], 0.89%. The inhibition in test [13] was 14.5%; in test [14], 12.1%; in test [15], 58.9%; in test [16], 0.83%; in test [17], 20.2%; in test [18] it was 4.26%. In addition, the inhibition came out at 13.2% in [19] and 5.19% in test [20].

In the case of `NS(=O)(=O)c1ccc(-c2ccc3c(NC(=O)C4CC4)n[nH]c3c2)cc1`, the inhibition was 6.67% in [1]; 1.47% in [2]; -1.13% in [3]; 1.06% in [4]; 2.65% in test [5]; -0.06% in test [6]. Moreover, the inhibition in test [7] was 2.45%; in test [8] it was 3.61%; in test [9], 8.35%; in test [10], 3.61%; in test [11] it was 1.91%; in test [12], 3.57%. For the same compound, the inhibition is 0.9% in test [13]; 4.28% in test [14]; 4.13% in test [15]; 2.1% in test [16]; -1.99% in [17]; 2.8% in test [18]. The inhibition in test [19] was determined as 4.43%; in test [20], 1.17%.
